Assay outcomes from PubChem.
An excerpt weighted towards active compounds, which were near 1.2% of everything screened.
TrxR1 inh: rat TrxR1 inhibition; actives 1% (n = 390,000); O89049; AID 588453; Potency, µM (titrated, usually from 114 µM), usual class: inhibitors; recombinant rTrxR1, NADPH fluorescence consumption, selenite substrate; further: nearly all actives have a fitted effect of over 65% in size
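Rat TrxR1 (90 nM in the dispensed reagent) was pre-reduced with 400 uM NADPH for 5 min at room temperature, then incubated with compound for 15 min. After 400 uM selenite was added, NADPH fluorescence (Ex 340/Em 450 nm) was followed for 8 min.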
GALK inhibitor: inhibitors of human galactokinase. Purified GALK, Kinase-Glo residual ATP luminescence. P51570. actives 0.007% (n = 270,000). Potency, µM (series often up to 57.5 µM), most hits filed as inhibitors
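GALK at 5 nM final was combined with compound, 35 uM ATP and 100 uM galactose in HEPES pH8.0 with MgCl2 and DTT. The reaction ran one hour at room temperature before luminescent ATP detection.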
NPSR antagonist: blocks cAMP signaling of the human neuropeptide S receptor; Potency, µM (highest dose often 38.3 µM), hits mostly inhibitors; actives 1% (n = 220,000); CHO-NPSR cells, cAMP TR-FRET, antagonist mode; AID 1461; further: nearly all actives have a fitted effect of over 50% in size
Target sequence (Q6W5P4 whole entry, looked up): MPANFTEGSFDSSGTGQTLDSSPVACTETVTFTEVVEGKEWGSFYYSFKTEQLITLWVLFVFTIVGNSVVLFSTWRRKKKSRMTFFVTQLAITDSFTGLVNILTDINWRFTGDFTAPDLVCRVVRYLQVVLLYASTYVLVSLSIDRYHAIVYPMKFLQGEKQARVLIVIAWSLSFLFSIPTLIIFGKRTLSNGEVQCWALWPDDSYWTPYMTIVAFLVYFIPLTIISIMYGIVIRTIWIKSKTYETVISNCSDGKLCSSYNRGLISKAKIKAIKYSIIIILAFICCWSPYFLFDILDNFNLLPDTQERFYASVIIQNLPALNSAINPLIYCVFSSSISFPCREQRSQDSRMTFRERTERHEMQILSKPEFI
TrxR1 substrate: rat thioredoxin reductase 1 substrate activity | actives 0.01% (n = 390,000) | purified TrxR1 substrate turnover, NADPH consumption readout | Potency, µM (titrated, usually from 114 µM); further: nearly all actives have a fitted effect of over 50% in size
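Rat TrxR1, dispensed at 90 nM, was prereduced with 400 uM NADPH (final) for 5 min at ~22 deg C, then incubated with compound 15 min before 400 uM selenite. A first-read NADPH fluorescence drop versus no-compound background flagged substrates.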
Large screens that a line does not name were inactive. The call rests on the fitted dose curve; in most records, active means well fitted curve in the direction sought with a large enough effect; inconclusive means small, poorly fitted or top-dose-only effect, or another doubt; inactive means no such curve, though single readings can be large; an effect the other way counts as inactive or inconclusive.

O=[N+]([O-])c1ccc(N2CC2)c([N+](=O)[O-])c1	none (no result: GALK inhibitor, NPSR antagonist)
CN[C@H](CC(C)C)C(=O)N[C@H]1C(=O)N[C@@H](CC(N)=O)C(=O)N[C@H]2C(=O)N[C@H]3C(=O)N[C@H](C(=O)N[C@H](C(=O)O)c4cc(O)cc(O)c4-c4cc3ccc4O)[C@H](O)c3ccc(c(Cl)c3)Oc3cc2cc(c3O[C@@H]2O[C@H](CO)[C@@H](O)[C@H](O)[C@H]2O[C@H]2C[C@](C)(N)[C@H](O)[C@H](C)O2)Oc2ccc(cc2Cl)[C@H]1O	TrxR1 inh inconclusive (no result: GALK inhibitor, TrxR1 substrate)
O=C(O)c1cccc2c1NC(c1cccc([N+](=O)[O-])c1)C1CC(Sc3ccccc3[N+](=O)[O-])C(Cl)C21 (stereo not drawn)	NPSR antagonist 10µM
N[C@@H](Cn1ccc(=O)c(O)c1)C(=O)O	none (no result: GALK inhibitor, NPSR antagonist)
CN1CCc2nc3sc(C#N)c(N)c3c(-c3cccs3)c2C1	NPSR antagonist 12.6µM
CCN1C[C@]2(C)CC[C@H](O)[C@@]34[C@@H]5C[C@@H]6[C@@H](OC)C[C@@](O)(C5[C@H]6O)[C@@H](C[C@@H]23)[C@@H]14	none (no result: GALK inhibitor, TrxR1 substrate)
CC1=C(O)C(=O)C=C2C1=CC=C1C2(C)CCC2(C)C3CC(C)(C(=O)O)CCC3(C)CCC12C (stereo not drawn)	TrxR1 inh 20µM (no result: GALK inhibitor, NPSR antagonist)
Cn1c(=O)oc(=O)c2ccccc21	TrxR1 inh 56.2µM (no result: GALK inhibitor, NPSR antagonist)
CCN(CC)c1ccc(/C=C2\C(=O)NC(=O)N(Cc3ccco3)C2=O)cc1	TrxR1 inh 28.2µM
CN[C@H](CC(C)C)C(=O)N[C@H]1C(=O)N[C@@H](CC(N)=O)C(=O)N[C@@H]2C(=O)N[C@H]3C(=O)N[C@H](C(=O)N[C@H](C(=O)O)c4cc(O)cc(O)c4-c4cc3ccc4O)[C@H](O)c3ccc(c(Cl)c3)Oc3cc2cc(c3O[C@@H]2O[C@H](CO)[C@@H](O)[C@H](O)[C@@H]2O[C@H]2C[C@](C)(N)[C@H](O)[C@H](C)O2)Oc2ccc(cc2Cl)[C@H]1O	none (no result: GALK inhibitor, NPSR antagonist)
COc1ccc(NC(=O)CN(C)C(=O)CSC(c2ccccc2)c2ccccc2)cc1	none (no result: GALK inhibitor, NPSR antagonist)
CN1CCc2nc(N)c(C#N)c(-c3ccccc3)c2C1	none
NCC(=O)c1cccc([N+](=O)[O-])c1	none (no result: GALK inhibitor, NPSR antagonist)
Cc1cc(C=C2C(=O)NC(=S)NC2=O)c(C)n1-c1ccc2c(c1)OCO2	TrxR1 inh inconclusive, NPSR antagonist 12.6µM
COc1ccc(N2C(=O)/C(=C/c3ccc(OC)c(OC)c3)C(=O)NC2=S)cc1	TrxR1 inh 12.6µM (no result: NPSR antagonist)
CCOC(=O)CSCCOc1ccc(C=C2C(=O)NC(=O)NC2=O)cc1OC	TrxR1 inh inconclusive
N#Cc1c(/N=C/C2C(=O)NC(=S)NC2=O)sc2c1CCCC2	TrxR1 inh 22.4µM
COc1ccccc1NC(=O)c1oc2ccccc2c1NC(=O)c1ccccc1C(F)(F)F	none (no result: GALK inhibitor, NPSR antagonist)
CCOC(=O)c1c(/N=C/C2C(=O)NC(=S)NC2=O)sc(C)c1C	none (no result: TrxR1 inh, TrxR1 substrate)
COc1cc(/C=C2/C(=O)NC(=O)N(c3ccc(C)cc3)C2=O)cc(OC)c1OC	TrxR1 inh inconclusive
